This passage reports Inhibition results from ChEMBL document CHEMBL4513155, “CO-ADD screening of University of Sydney (Australia) compounds” (2021).

Potency and affinity values are given separately.

For one assay, the system named is Staphylococcus aureus. As to conditions: Concentration 32 ug.mL-1; ASSAY_TEST Inhibition of Bacterial Growth; detection method Absorption (OD600); MEDIA CAMHB; plate type 384well; NBS; CORNING #3640; time 18 hr.
With `O.O=C1c2cccc3c(-n4cc(CN5CCCNCCN(Cc6cn(-c7ccc8c9c(cccc79)C(=O)N(CCCO)C8=O)nn6)CCCNCC5)nn4)ccc(c23)C(=O)N1CCCO.[Cl-].[Cl-].[Zn+2]`, the Inhibition turned out to be 7.81%.

In the case of `COC(COc1cncc2nnc(-c3ccc(C#N)cc3)n12)c1ccc(F)c(F)c1` (centres undefined), the Inhibition was -4.85%.

Regarding `N#Cc1ccc(-c2nnc3cncc(OCC(O)c4ccc(F)c(F)c4)n23)cc1` (centres undefined), the Inhibition is -3.19%.

As for `CN(C)C(COc1cncc2nnc(-c3ccc(C#N)cc3)n12)c1ccc(F)c(F)c1` (centres undefined), the Inhibition is recorded as -0.93%.

As to `Fc1ccc(CCOc2cncc3nnc(-c4ccc(Cl)cc4)n23)cc1F`, the Inhibition is -7.02%.

For `CCN1C(=O)c2cccc3c(-c4cn(CCN5CCCNCCN(CCn6cc([C@]7(O)CC[C@H]8[C@@H]9CCc%10cc(O)ccc%10[C@H]9CC[C@@]87C)nn6)CCCNCC5)nn4)ccc(c23)C1=O.OCCN1CCN(CCCN2c3ccccc3Sc3ccc(Cl)cc32)CC1.[O-][Cl+3]([O-])([O-])[O-].[O-][Cl+3]([O-])([O-])[O-].[Zn+2]`, the Inhibition was found to be 38.05%.

In the case of `Fc1ccc(CCOc2cncc3nnc(-c4ccc(C(F)(F)F)nc4)n23)cc1F`, the Inhibition amounted to 6.53%.

For the next assay, the system named is Escherichia coli. As to conditions: Concentration 32 ug.mL-1; ASSAY_TEST Inhibition of Bacterial Growth; detection method Absorption (OD600); MEDIA CAMHB; plate type 384well; NBS; CORNING #3640; time 18 hr.
On to `O.O=C1c2cccc3c(-n4cc(CN5CCCNCCN(Cc6cn(-c7ccc8c9c(cccc79)C(=O)N(CCCO)C8=O)nn6)CCCNCC5)nn4)ccc(c23)C(=O)N1CCCO.[Cl-].[Cl-].[Zn+2]`, for which the Inhibition turned out to be 6.15%.

Take `COC(COc1cncc2nnc(-c3ccc(C#N)cc3)n12)c1ccc(F)c(F)c1` (centres undefined): the Inhibition came out at 2.52%.

Consider `N#Cc1ccc(-c2nnc3cncc(OCC(O)c4ccc(F)c(F)c4)n23)cc1` (centres undefined), for which the Inhibition amounted to 2.25%.

For `CN(C)C(COc1cncc2nnc(-c3ccc(C#N)cc3)n12)c1ccc(F)c(F)c1` (centres undefined), the Inhibition came to 3.93%.

Consider `Fc1ccc(CCOc2cncc3nnc(-c4ccc(Cl)cc4)n23)cc1F`, for which the Inhibition is given as -0.47%.

Turning to `CCN1C(=O)c2cccc3c(-c4cn(CCN5CCCNCCN(CCn6cc([C@]7(O)CC[C@H]8[C@@H]9CCc%10cc(O)ccc%10[C@H]9CC[C@@]87C)nn6)CCCNCC5)nn4)ccc(c23)C1=O.OCCN1CCN(CCCN2c3ccccc3Sc3ccc(Cl)cc32)CC1.[O-][Cl+3]([O-])([O-])[O-].[O-][Cl+3]([O-])([O-])[O-].[Zn+2]`, the Inhibition is 0.56%.

As to `Fc1ccc(CCOc2cncc3nnc(-c4ccc(C(F)(F)F)nc4)n23)cc1F`, the Inhibition is reported as 1.6%.
